Assay results from the supplement of paper PMC11732987, “Enantioselective OTUD7B fragment discovery through chemoproteomics screening and high-throughput optimisation” (Communications Chemistry, 2025).

Assays:
Experiment in all cases: log2 ratio of Biotin-Ahx-Ub-VS probe labelling (fragment/DMSO); higher = less target engagement (more negative = stronger competition), active = hit call of the paper (q ≤ 0.05, log2 ratio ≤ -1)
Conditions in all cases: compound concentration: 200 uM; treatment time: 3 h
ALG13 = biological target: T1, ALG13 (UniProt Q9NP73)
T1 sequence (whole entry): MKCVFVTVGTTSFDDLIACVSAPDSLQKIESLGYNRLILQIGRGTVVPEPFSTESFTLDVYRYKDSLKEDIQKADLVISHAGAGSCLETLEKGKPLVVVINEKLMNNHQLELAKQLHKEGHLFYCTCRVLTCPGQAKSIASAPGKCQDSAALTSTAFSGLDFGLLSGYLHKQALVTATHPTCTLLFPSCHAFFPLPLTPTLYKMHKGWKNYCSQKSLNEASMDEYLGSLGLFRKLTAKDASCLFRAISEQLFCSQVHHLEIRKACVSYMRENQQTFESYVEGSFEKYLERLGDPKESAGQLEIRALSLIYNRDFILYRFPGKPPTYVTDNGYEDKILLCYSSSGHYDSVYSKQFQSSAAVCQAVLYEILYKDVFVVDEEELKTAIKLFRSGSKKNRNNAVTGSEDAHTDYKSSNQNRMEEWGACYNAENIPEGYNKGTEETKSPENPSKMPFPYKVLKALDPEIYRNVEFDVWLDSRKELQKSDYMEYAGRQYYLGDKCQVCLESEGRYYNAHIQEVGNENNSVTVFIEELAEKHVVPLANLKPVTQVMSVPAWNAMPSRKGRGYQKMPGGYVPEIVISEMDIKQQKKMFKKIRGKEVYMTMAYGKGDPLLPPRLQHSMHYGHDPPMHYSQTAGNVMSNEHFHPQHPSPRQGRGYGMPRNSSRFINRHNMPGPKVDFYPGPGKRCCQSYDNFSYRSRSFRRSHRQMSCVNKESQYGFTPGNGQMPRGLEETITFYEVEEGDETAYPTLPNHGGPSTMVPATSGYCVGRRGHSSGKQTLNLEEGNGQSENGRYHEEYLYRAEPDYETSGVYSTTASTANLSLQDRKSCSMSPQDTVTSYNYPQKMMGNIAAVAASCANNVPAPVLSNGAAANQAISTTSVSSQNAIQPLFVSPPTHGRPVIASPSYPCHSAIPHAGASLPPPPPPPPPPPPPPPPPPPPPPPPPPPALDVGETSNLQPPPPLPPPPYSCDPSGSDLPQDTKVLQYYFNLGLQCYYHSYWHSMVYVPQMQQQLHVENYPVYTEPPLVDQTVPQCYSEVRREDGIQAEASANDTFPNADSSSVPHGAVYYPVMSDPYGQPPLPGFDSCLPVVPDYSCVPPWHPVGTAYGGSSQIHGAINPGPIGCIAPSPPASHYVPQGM
In short: (§1)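 Fragment (200 µM) or vehicle was incubated for 3 h with triplicate HEK293T lysate samples of 495 µg, which were then treated with Biotin-Ahx-Ub-VS at 0.5 µM final for 1 h. Labelled DUBs were enriched on NeutrAvidin, digested with LysC and trypsin, and analysed by diaPASEF LC-MS/MS. Values are average log2 fragment/vehicle ratios from an unpaired t-test on global-median-normalised Spectronaut label-free quantities, using proteins with ≥2 unique peptides.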

ATXN3 = ATXN3 (UniProt P54252)
ATXN3, sequence (P54252 whole entry): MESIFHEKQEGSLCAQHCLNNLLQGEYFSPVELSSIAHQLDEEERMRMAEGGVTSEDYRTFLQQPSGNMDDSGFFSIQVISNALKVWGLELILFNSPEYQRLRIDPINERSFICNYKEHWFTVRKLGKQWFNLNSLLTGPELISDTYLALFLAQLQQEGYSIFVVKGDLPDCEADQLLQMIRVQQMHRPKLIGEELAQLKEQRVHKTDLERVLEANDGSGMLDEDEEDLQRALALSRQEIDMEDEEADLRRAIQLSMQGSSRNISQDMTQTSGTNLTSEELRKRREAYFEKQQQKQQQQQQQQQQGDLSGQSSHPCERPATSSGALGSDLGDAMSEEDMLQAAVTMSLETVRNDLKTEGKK
In short: as §1

BAP1 = biological target: T2, BAP1 (UniProt Q92560)
T2 sequence (whole entry): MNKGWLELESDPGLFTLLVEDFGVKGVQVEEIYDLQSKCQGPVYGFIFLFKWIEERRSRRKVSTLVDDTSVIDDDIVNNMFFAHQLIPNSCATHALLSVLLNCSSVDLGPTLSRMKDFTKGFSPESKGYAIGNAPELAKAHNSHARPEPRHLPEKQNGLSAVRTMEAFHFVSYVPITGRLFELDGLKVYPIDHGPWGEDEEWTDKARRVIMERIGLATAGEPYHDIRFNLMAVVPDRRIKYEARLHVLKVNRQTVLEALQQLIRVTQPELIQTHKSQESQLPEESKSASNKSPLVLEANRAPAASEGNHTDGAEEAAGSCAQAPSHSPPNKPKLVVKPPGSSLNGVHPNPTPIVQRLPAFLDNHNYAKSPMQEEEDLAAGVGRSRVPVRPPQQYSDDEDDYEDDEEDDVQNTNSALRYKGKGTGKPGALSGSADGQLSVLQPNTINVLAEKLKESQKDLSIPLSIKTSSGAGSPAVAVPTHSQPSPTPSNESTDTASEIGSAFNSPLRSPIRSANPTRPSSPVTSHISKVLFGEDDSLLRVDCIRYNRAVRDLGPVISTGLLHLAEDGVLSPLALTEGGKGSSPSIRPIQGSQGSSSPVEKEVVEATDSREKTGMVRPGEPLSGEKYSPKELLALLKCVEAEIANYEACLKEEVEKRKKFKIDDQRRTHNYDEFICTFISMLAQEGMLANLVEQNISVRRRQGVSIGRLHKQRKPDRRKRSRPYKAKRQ
In short: as §1

EIF3F = EIF3F (UniProt O00303)
EIF3F, sequence (O00303 whole entry): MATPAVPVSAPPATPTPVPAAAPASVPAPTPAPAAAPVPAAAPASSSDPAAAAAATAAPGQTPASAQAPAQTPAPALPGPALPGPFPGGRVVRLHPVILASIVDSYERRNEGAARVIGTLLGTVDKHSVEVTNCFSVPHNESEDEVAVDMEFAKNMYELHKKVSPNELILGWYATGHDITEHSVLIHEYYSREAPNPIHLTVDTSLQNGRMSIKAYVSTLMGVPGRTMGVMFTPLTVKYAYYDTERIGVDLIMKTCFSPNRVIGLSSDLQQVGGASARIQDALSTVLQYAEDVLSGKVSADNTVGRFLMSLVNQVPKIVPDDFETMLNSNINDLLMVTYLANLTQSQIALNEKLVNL
In short: as §1

EIF3H = EIF3H (UniProt O15372)
EIF3H, sequence (O15372 whole entry): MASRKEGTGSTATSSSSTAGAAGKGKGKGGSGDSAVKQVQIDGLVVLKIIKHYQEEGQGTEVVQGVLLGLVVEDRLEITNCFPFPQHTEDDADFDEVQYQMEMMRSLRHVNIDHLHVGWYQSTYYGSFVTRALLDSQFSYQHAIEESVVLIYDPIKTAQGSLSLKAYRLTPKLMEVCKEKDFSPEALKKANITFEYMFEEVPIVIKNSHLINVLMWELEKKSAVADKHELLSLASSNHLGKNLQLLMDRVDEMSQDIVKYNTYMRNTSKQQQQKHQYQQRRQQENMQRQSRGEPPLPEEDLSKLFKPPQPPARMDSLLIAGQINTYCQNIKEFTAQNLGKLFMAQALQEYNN
In short: as §1

FAM105A = biological target: T3, FAM105A (UniProt Q9NUU6)
T3 sequence (whole entry): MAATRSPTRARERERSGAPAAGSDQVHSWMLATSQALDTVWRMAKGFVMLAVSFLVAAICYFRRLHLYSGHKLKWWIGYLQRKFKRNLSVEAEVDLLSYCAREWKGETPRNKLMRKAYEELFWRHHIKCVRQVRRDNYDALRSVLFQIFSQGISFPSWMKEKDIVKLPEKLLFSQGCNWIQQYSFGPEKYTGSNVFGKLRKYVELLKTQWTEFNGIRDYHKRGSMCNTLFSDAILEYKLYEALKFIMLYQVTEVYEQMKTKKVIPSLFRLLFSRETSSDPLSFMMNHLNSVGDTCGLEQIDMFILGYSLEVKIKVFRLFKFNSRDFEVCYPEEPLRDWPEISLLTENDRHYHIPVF
In short: as §1

OTUB1 = OTUB1 (UniProt Q96FW1)
OTUB1, sequence (Q96FW1 whole entry): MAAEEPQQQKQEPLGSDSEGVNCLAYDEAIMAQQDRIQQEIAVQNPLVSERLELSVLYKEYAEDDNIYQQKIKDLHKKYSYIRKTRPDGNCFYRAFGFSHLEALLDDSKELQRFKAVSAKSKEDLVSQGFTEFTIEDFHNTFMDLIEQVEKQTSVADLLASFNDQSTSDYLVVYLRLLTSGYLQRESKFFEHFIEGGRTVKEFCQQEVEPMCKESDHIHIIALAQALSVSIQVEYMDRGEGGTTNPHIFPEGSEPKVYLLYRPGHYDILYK
In short: as §1

OTUD4 = biological target: T4, OTUD4 (UniProt Q01804)
T4 sequence (whole entry): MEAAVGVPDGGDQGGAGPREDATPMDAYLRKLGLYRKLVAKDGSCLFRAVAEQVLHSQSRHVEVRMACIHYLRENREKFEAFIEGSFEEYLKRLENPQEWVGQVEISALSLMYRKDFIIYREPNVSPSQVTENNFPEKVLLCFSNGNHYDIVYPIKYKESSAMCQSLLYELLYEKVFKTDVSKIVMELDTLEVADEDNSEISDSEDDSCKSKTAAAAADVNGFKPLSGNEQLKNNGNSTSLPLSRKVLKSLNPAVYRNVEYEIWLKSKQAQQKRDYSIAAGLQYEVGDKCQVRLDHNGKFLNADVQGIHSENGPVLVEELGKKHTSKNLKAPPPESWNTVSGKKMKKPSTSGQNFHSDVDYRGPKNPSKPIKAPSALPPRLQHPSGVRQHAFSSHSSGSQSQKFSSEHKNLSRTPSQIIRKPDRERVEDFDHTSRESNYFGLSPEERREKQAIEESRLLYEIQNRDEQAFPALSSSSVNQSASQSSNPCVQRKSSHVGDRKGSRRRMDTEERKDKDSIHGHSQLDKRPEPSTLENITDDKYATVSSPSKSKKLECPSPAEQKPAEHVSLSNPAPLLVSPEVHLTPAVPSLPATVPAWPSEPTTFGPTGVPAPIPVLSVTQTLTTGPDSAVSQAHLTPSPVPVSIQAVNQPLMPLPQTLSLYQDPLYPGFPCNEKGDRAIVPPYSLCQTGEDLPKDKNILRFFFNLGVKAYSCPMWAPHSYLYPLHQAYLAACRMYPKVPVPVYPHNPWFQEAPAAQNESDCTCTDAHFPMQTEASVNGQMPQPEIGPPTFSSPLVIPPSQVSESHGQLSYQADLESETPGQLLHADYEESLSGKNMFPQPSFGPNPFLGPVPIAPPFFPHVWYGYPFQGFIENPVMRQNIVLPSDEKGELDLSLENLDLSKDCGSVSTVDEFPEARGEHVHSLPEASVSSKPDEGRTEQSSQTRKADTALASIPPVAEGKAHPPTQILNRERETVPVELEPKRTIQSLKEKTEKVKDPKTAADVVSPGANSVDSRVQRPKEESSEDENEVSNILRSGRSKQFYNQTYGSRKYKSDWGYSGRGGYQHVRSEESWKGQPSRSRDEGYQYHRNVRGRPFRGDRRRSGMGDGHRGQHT
In short: as §1

OTUD5 = biological target: T5, OTUD5 (UniProt Q96G74)
T5 sequence (whole entry): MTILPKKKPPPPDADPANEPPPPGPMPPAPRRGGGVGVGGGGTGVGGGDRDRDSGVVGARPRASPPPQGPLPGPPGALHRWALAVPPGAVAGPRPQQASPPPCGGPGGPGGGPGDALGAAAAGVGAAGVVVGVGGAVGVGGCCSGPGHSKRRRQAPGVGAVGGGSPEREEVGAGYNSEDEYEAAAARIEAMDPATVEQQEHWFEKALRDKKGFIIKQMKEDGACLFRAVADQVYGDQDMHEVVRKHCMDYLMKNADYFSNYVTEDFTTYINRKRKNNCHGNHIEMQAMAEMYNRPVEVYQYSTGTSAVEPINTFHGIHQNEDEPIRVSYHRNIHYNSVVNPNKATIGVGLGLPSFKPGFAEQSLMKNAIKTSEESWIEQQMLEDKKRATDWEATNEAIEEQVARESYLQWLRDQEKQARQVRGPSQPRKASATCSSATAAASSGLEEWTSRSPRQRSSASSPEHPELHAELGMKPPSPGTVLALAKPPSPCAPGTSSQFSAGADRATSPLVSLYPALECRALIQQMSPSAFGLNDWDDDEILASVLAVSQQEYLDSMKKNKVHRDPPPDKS
In short: as §1

Measured: log2 ratio of Biotin-Ahx-Ub-VS probe labelling

O=C(CCl)Nc1nnc(CC(F)(F)F)o1
inactive: ALG13 -0.0296 | ATXN3 -0.129 | BAP1 -0.573 | EIF3F -0.0944 | EIF3H 0.23 | FAM105A 0.0181 | OTUB1 0.15 | OTUD4 -0.445 | OTUD5 -0.385

O=C(CCl)N(Cc1ccsc1)C1CC1
inactive: ALG13 0.115 | ATXN3 -0.173 | BAP1 -0.841 | EIF3F -0.0964 | EIF3H 0.0796 | FAM105A -0.378 | OTUB1 -0.191 | OTUD4 -0.285 | OTUD5 -0.657

N#Cc1cnn(-c2ccccc2)c1NC(=O)CCl
active: ATXN3 -1.2 | BAP1 -4.3
inactive: ALG13 0.0569 | EIF3F -0.258 | EIF3H 0.233 | FAM105A -0.0309 | OTUB1 -0.0957 | OTUD4 -0.641 | OTUD5 -0.526

Cc1cc(C(=O)NC2CCN(C(=O)CCl)CC2)no1
inactive: ALG13 0.0715 | ATXN3 -0.572 | BAP1 -0.339 | EIF3F -0.05 | EIF3H 0.0609 | FAM105A 0.133 | OTUB1 -0.0459 | OTUD4 -0.297 | OTUD5 -0.298

O=C(CCl)N1CCc2nc[nH]c2C1c1ccc(Cl)cc1 (stereo not given)
active: BAP1 -1.65 | OTUD5 -1.26
inactive: ALG13 -0.0235 | ATXN3 -0.508 | EIF3F -0.277 | EIF3H 0.263 | FAM105A 0.102 | OTUB1 0.00111 | OTUD4 -0.508

Cl.O=C(CCl)NCc1ccnc(Oc2ccccc2F)c1
inactive: ALG13 0.177 | ATXN3 -0.51 | EIF3F -0.072 | EIF3H -0.589 | FAM105A -0.0684 | OTUB1 -0.232 | OTUD4 -0.244 | OTUD5 -0.524
active: BAP1 -3.99

Cc1ccc2nnc(CNC(=O)CCl)n2c1
active: BAP1 -1.05
inactive: ALG13 0.205 | ATXN3 -0.0879 | EIF3F -0.17 | EIF3H 0.00833 | FAM105A 0.283 | OTUB1 0.0976 | OTUD4 0.0524 | OTUD5 0.0162

CC(O)CC1CCN(C(=O)CCl)CC1 (stereo not given)
inactive: ALG13 -0.345 | ATXN3 -0.291 | BAP1 -0.221 | EIF3F -0.0746 | EIF3H 0.247 | FAM105A -0.12 | OTUB1 0.128 | OTUD4 0.0747 | OTUD5 -0.195

CC(NC(=O)CCl)c1cccc(Cl)c1 (stereo not given)
inactive: ALG13 0.0326 | ATXN3 -0.401 | EIF3F 0.0315 | EIF3H 0.0634 | FAM105A -0.0535 | OTUB1 0.0729 | OTUD4 -0.705 | OTUD5 -0.433
active: BAP1 -3.17

O=C(CCl)N1CCOC2(CCC2)C1
inactive: ALG13 -0.352 | ATXN3 -0.0796 | BAP1 -0.352 | EIF3F -0.125 | EIF3H 0.226 | FAM105A -0.0758 | OTUB1 -0.141 | OTUD4 -0.57 | OTUD5 -0.148

Cl.Cn1ncc2c1CC(NC(=O)CCl)CC2 (stereo not given)
active: BAP1 -1.1
inactive: ALG13 0.027 | ATXN3 -0.0274 | EIF3F -0.121 | EIF3H -0.266 | FAM105A 0.307 | OTUB1 -0.112 | OTUD4 -0.464 | OTUD5 0.000518

CN1C(=O)c2ccc(NC(=O)CCl)cc2C1=O
active: BAP1 -3.58
inactive: ALG13 0.35 | ATXN3 -0.464 | EIF3F -0.166 | EIF3H 0.319 | FAM105A -0.33 | OTUB1 0.0722 | OTUD4 -0.313 | OTUD5 -0.621

CCN(C(=O)CCl)C1CCCCC1
inactive: ALG13 0.0472 | ATXN3 -0.0119 | BAP1 0.174 | EIF3F -0.141 | EIF3H 0.022 | FAM105A -0.207 | OTUB1 0.0443 | OTUD4 -0.12 | OTUD5 -0.00145

Cl.Cn1ncc2c1CCCC2NC(=O)CCl (stereo not given)
active: OTUD4 -1.75
inactive: ALG13 0.35 | ATXN3 -0.16 | BAP1 -0.894 | EIF3F -0.378 | EIF3H 0.457 | FAM105A 0.0219 | OTUB1 -0.186 | OTUD5 -0.0276

Cc1cc(NC(=O)CCl)n(-c2ccccc2)n1
inactive: ALG13 -0.0258 | ATXN3 -0.205 | EIF3F -0.154 | EIF3H 0.0602 | FAM105A 0.513 | OTUB1 -0.315 | OTUD4 0.184 | OTUD5 -0.222
active: BAP1 -3.5
